Screens as filed in PubChem BioAssay.
OPRM1-OPRD1 ag: agonists of human mu-delta opioid receptor heterodimerization; P35372+P41143; cells, OPRM1-OPRD1 heterodimerization, luminescence; activation, % at 9.3 µM; 0.3% of 340,000 active; AID 504326; in the data active = activation above about 18%;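 also: 0% = vehicle-treated cells and 100% = reference agonist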
Target sequence (P35372 whole entry, looked up): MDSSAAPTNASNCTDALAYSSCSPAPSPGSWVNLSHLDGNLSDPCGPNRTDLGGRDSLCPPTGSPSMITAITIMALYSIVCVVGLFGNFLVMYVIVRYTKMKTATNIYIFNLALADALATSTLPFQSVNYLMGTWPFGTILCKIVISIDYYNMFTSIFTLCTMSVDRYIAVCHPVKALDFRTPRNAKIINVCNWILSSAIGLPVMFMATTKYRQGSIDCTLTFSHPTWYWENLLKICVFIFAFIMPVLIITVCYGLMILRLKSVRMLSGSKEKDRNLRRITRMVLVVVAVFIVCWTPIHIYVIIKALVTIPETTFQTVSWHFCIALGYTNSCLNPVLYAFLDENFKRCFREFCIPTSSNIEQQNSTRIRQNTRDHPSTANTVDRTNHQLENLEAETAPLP
Target sequence (P41143 whole entry, looked up): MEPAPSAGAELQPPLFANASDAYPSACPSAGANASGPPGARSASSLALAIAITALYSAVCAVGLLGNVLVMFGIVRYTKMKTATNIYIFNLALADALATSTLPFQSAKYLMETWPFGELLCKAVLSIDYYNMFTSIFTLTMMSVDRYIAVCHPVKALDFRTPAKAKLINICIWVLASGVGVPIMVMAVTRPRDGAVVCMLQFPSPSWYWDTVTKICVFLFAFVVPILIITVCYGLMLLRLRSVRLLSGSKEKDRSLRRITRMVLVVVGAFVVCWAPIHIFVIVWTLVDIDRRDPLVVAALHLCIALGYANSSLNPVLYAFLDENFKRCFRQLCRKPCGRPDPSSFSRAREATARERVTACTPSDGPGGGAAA
HTR5A ag: activates human HTR5A in OPRM1-OPRD1 agonist counter-screen | activation, % at 9.3 µM | P47898 | HTR5A agonist assay, luminescence, cell-based | 0.61% of 340,000 active; in the data active = activation mostly above about 9.5%, no sharp cut-off; inactive = mostly below about 7.6%;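 also: 0% = cells with vehicle only and 100% = reference agonist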
HTR5A inv ag: inverse agonist of human HTR5A in OPRM1-OPRD1 counter-screen. P47898. inhibition, % at 9.3 µM. 0.083% of 340,000 active. HTR5A cell line, luminescence, inverse agonism; in the data active = inhibition mostly above about 23%, no sharp cut-off; inactive = mostly below about 18%;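 also: 0% = cells with DMSO and 100% = no-cell wells with DMSO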
MOR-DOR inv ag: mu-delta opioid heterodimer inverse agonism; P35372+P41143; cell-based MOR-DOR heterodimer luminescence; inhibition, % at 9.3 µM; 0.21% of 340,000 active; AID 504357; in the data active = inhibition above about 22%, passing the limit was not always enough;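 also: 0% = cells with DMSO and 100% = wells without cells with DMSO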
MOR-DOR inv conf: confirmation of human OPRM1-OPRD1 heterodimerization inverse agonists | shares compounds with MOR-DOR inv ag | cells expressing OPRM1/OPRD1 heterodimer, luminescence | inhibition, % at 9.3 µM | 20% of 580 active | AID 504900; in the data active = inhibition above about 32%;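 also: 0% = cells with DMSO and 100% = wells lacking cells with DMSO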
HTR5A inv count: counter-screen for OPRM1-OPRD1 inverse agonists: human HTR5A inverse agonism; shares compounds with MOR-DOR inv ag; HTR5A-expressing cells, luminescence; inhibition, % at 9.3 µM; 580 tested, under 10 active; call rule not given here;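 also: 0% = cells with DMSO and 100% = no-cell wells with DMSO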
* hit, by the source's call; i = inactive; · = no result given. Shown are actives, neighbours in structure and some others; about 1.1% of the full set was active somewhere.

SMILES	OPRM1-OPRD1 ag	HTR5A ag	HTR5A inv ag	MOR-DOR inv ag	MOR-DOR inv conf	HTR5A inv count
CCC(C)[C@H](NC(=O)c1cc2cc(Cl)ccc2n1C)C(=O)N1CCC[C@H]1C(=O)O (stereo partly drawn)	-2	0	18	12	·	·
CCOC(=O)c1[nH]c(=S)[nH]c1C	-1	-2	6	7	·	·
Cc1cc(NC(=O)CSCC(=O)OCC(=O)c2cccc(Br)c2)no1	-6	-8	20	27*	-34	7
O=C(CN=C1NS(=O)(=O)c2ccccc21)OCC(=O)c1cc(F)ccc1F	-6	-3	11	30*	7	46*
Oc1c(C=Nc2ccccc2Cl)[nH]c2ccccc12	-9	-2	5	48*	2	7
O=C(COC(=O)C1CCN(S(=O)(=O)c2cccs2)CC1)c1cc2ccccc2o1	-10	-6	10	58*	-254	-19
CC(C)C1OC2c3cccc4cccc(c34)C2N1c1ccccc1 (stereo not drawn)	-13	-7	-5	65*	1	0
CC(=O)N1CCN(c2nnc(-c3ccccc3)c3ccccc23)CC1	-1	1	-5	5	·	·
O=[N+]([O-])c1ccc(O)c(C=NNc2ccc(S(=O)(=O)O)cc2)c1	-6	-4	15	31*	-85	-12
COc1cc(OC)cc(C(=O)NC(=S)Nc2nnn(C)n2)c1	-8	-1	1	41*	25	7
Cc1ccc2c(c1)C(=O)C(=O)N2Cc1ccccc1	-6	8	-11	38*	12	-4
[O-]/[N+](=C\c1ccccc1)[C@@H]1CCCC[C@@H]1/[N+]([O-])=C/c1ccccc1	-9	4	3	37*	18	4
CCCc1c(C(=O)NNc2ccc(C)cc2)cnn1-c1ccccc1	-8	2	-1	39*	-3	-16
Cc1ccc(CSc2nnc3c(n2)OC2(Nc4ccccc4-3)C(=O)Nc3ccc(F)cc32)cc1 (stereo not drawn)	-14	-2	5	79*	70*	8
COc1ccc(Oc2ccc(C(F)(F)F)cc2NC(=O)c2ccc(OC)cc2)cc1	3	-2	-25	-17	·	·
Cc1ccc(N/N=C/c2cccnc2)cc1	-10	1	-3	52*	-237	-17
Cc1cc(C)nc(NNS(=O)(=O)c2ccc(F)c(Cl)c2)n1	-8	-5	12	44*	62*	-5
Cc1cccc(C)c1OCC(=O)NNC(=S)NC(=O)C1CC1	-7	-6	29	36*	-72	-36
O=[N+]([O-])c1c(NCCCO)cc(Sc2nc3ccccc3s2)c2nonc12	-6	-5	2	35*	30	12
COc1cc(/C=C2\C(=O)N(C)C(=S)N2C)ccc1O	2	-3	7	-11	·	·
COc1cc(C=NNc2nc3c([nH]2)c(=O)n(C)c(=O)n3C)ccc1O	-7	-2	10	35*	15	-1
C/C(N)=C(/C#N)C(=O)CSc1nc2ccccc2n1CC(C)C	-2	0	-1	13	·	·
Oc1[nH]c2ccccc2c1N=Nc1ccccc1	-1	1	-4	5	·	·
Cc1ccc(SCC(=O)OCn2nnc3ccccc3c2=O)cc1C	1	-1	-26	-3	·	·
Nc1nc(-c2ccccn2)nc(N)c1Cc1ccc(Cl)cc1Cl	-7	-2	6	36*	-12	-21
SMILES	OPRM1-OPRD1 ag	HTR5A ag	HTR5A inv ag	MOR-DOR inv ag	MOR-DOR inv conf	HTR5A inv count
CCC(=O)N(c1nnc(SCC(=O)NN2C(=O)NC3(CCC(C)CC3)C2=O)s1)C1CC1 (stereo not drawn)	-2	0	-1	10	·	·
Cc1ccc(S(=O)(=O)N2CCN(c3nn(C)c(=O)n(C)c3=O)CC2)cc1C	-6	0	-16	23	·	·
O=C(NCc1ccccc1)c1nc(S(=O)(=O)Cc2ccccc2)ncc1Cl	-6	-8	25	35*	8	4
CCOc1cc(N2CCOCC2)c(OCC)cc1NC(=O)CN1C(=O)NC(Cc2ccccc2)C1=O (stereo not drawn)	0	2	-8	2	·	·
Cc1ccc(C(=O)NCc2ccncc2)cc1S(=O)(=O)N1CCCCC1	-4	3	19	20	·	·
CC(=O)C1=C(c2ccccc2)N(C(C)=O)n2c(C)nnc2S1	-17	-2	5	86*	16	12
O=C1C=C(c2ccoc2)N2CCC[C@H]2C1	0	0	-6	1	·	·
COc1ccc(-c2nc(=S)c3c(n2Cc2cccnc2)CC(C)(C)OC3)cc1	-7	1	-23	33*	42*	5
c1cncc(-c2nnc(-c3cccnc3)nn2)c1	-15	-7	18	86*	-33	18
O=C(COC(=O)c1ccc(CO)cc1)c1ccc(S(=O)(=O)N2CCCCC2)cc1	-10	-9	22	38*	-352	-1
Cc1ccc(NNC(=O)c2c(C)noc2C)cc1Cl	-8	0	3	41*	23	-1
O=C(CN1C(=O)C(=O)c2ccccc21)c1ccc(Cl)cc1	-8	1	1	46*	-79	-9
ClC1(Cl)CC1CSc1nnc(-c2ccncc2)o1 (stereo not drawn)	-3	-1	4	15	·	·
CCOC(=O)C(OC(=O)c1sc(=S)n(C)c1C)C(C)=O (stereo not drawn)	-7	-1	4	39*	22	18
CCN(CC)C(=O)Cn1c(=O)n(Cc2ccc(F)cc2)c(=O)c2sccc21	-2	-3	10	9	·	·
N/C(Cc1ccc(Cl)cc1)=N\OC(=O)c1ccccc1	2	5	4	-9	·	·
Cc1ccc(C(C)C)c(OCC(=O)NC2CCN(C)CC2)c1	-1	5	-12	6	·	·
NS(=O)(=O)c1cccc(NC(=O)CSc2nc3ccccc3c(=O)n2CC2CCCO2)c1 (stereo not drawn)	-1	5	-11	6	·	·
Cc1ccc(C(=O)NCC(=O)N2CCCC(C(F)(F)F)C2)s1 (stereo not drawn)	2	0	0	-14	·	·
CCN1CCN(Cc2ccc(NC(=O)c3cc(NC(=O)c4cc(C)on4)cc(OC)c3)cc2C(F)(F)F)CC1	2	0	-2	-9	·	·
O=C(CSc1ccc(-c2ccco2)nn1)Nc1ccccc1F	0	7	8	1	·	·
CCOC(=O)N1CCc2cc(OC)c(OC)c3c2c1cc1cc(OC)c(OC)cc13	0	4	-14	-1	·	·
S=C(NCc1ccncc1)Nc1cccc(Cl)c1	0	3	-3	0	·	·
CN(C)C(=O)CSc1n[nH]c(=O)n1CCc1ccccc1	-6	-2	3	38*	-58	-3
CSc1nnc(C)c(/C=C/NOCc2ccc(Cl)cc2)n1	-9	-1	16	44*	-95	2
Cc1ccc(C(=O)COC(=O)c2ccncc2)cc1[N+](=O)[O-]	-9	-3	20	49*	29	15
